Results from PubChem BioAssay AID489037 (National Center for Advancing Translational Sciences (NCATS), 2010).
Results filed as inconclusive are left out. Values without a mark were called inactive. Activity calls are given as the source filed them. Calls follow the shape of the dose curve; as a rule, active = well fitted inhibition curve with a large enough effect; inconclusive = small, poorly fitted or top-dose-only effect, or effect the other way; inactive = no such curve, though single readings can be large or run the other way.

The compounds below were run against Nuclear receptor ROR-gamma (Mus musculus) (UniProt P51450) (assay: Secondary confirmation assay for inhibitors of ROR gamma transcriptional activity). Conditions: Drosophila S2 Gal4-RORgamma UAS-luciferase reporter, 20 h; series mostly up to 92.2 µM; activity change, negative = inhibition: at the top concentration.
Chain of Nuclear receptor ROR-gamma (Mus musculus) (P51450 whole entry, looked up, the tested form may be a part): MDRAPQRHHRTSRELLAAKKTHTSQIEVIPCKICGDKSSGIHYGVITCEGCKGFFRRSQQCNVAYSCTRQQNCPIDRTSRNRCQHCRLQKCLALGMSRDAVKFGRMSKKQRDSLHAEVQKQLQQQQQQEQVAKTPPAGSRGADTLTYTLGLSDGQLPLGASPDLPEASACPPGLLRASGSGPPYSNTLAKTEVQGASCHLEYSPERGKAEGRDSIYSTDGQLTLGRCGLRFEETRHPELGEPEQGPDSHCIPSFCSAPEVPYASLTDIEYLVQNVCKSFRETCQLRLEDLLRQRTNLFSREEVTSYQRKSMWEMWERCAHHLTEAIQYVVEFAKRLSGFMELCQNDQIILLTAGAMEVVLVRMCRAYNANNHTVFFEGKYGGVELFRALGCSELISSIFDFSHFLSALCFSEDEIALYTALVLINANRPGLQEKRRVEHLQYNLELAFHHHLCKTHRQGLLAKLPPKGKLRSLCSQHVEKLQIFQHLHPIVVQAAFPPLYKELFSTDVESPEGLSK
In short: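 Drosophila Schneider cells stably expressing Gal4-DBD/ROR gamma fusion (metallothionein promoter) with UAS-Photinus luciferase reporter. Compound preincubated 1 hr, then copper sulfate 700 uM final added; 20 hr at ambient temperature, luminescence read.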
`CCN(CC)c1ccc(/C=N/n2c(-c3ccccc3Br)n[nH]c2=S)cc1` was tested, and the Potency was 1.62 µM (active). For `COc1cc(O)c(C(CC(=O)N2CCCC(C#N)C2)c2ccc3c(c2)OCO3)c(OC)c1` (stereo not given), the “activity change, negative = inhibition” value was -20.7%. In the case of `Cc1cc(C)c2[nH]c(C(=O)Nc3ccc4c(c3)OCO4)cc2c1`, the Potency is reported as 0.257 µM (active). For `COc1cc(O)c(C(CC(=O)N2CCCC(C(C)C)C2)c2ccc3c(c2)OCO3)c(OC)c1` (stereo not given), the Potency was 25.7 µM (active). In the case of `Cc1ccc(-c2cn(-c3ccccc3)c3[n+]2CCCS3)cc1`, the Potency is reported as 28.8 µM (active). In the case of `COc1cc(O)c(C(CC(=O)N2CCC(Cc3ccccc3)CC2)c2ccc(OC)c(OC)c2)c(OC)c1` (stereo not given), the “activity change, negative = inhibition” value is reported as 7.01%. For `COC(=O)c1ccc(OCC(=O)c2ccc(O)cc2O)cc1`, the Potency was 0.363 µM (active). `COc1cc(O)c(C(CC(=O)N2CCCCC2)c2ccc(OC)c(OC)c2)c(OC)c1` (stereo not given) was tested, and the “activity change, negative = inhibition” value was -14.4%. `COc1cc(O)c(C(CC(=O)N2CCCC2)c2ccc3c(c2)OCO3)c(OC)c1` (stereo not given) was tested, and the “activity change, negative = inhibition” value was -12.2%. In the case of `COc1cc(O)c(C(CC(=O)NCC2CCCCC2)c2ccc3c(c2)OCO3)c(OC)c1` (stereo not given), the “activity change, negative = inhibition” value is reported as -24.8%. For `COc1cc(O)c(C(CC(=O)N2CCCC(C)C2)c2ccccc2OC)c(OC)c1` (stereo not given), the “activity change, negative = inhibition” value was 0.544%. In the case of `COc1ccc(C(=O)/C=C/c2ccc(OC)cc2OC)c(O)c1`, the Potency is reported as 0.575 µM (active). `CCOc1ccc(C(CC(=O)N2CCCC(C)C2)c2c(O)cc(OC)cc2OC)cc1` (stereo not given) was tested, and the Potency was 4.07 µM (active). With `CCOC(=O)C1CCN(CC(=O)Nc2cc(C)nn2-c2nc3ccccc3s2)CC1` the Potency was 5.75 µM (active). In the case of `COc1cc(O)c(C(CC(=O)N2CCCC(C)C2)c2ccc(C)cc2)c(OC)c1` (stereo not given), the Potency is reported as 10.2 µM (active).
